PubChem BioAssay AID624330 (Southern Research Specialized Biocontainment Screening …, 2012)
The whole screen tested about 340,000 compounds, of which about 2,100 (0.62%) were called active. Not all results are given here. Potency and affinity values are given separately. Unmarked numbers belong to inactive results.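 The calls were made as follows: active = first-screen hits whose inhibition reached a set limit at any dose in the follow-up dose series; inconclusive = inhibition above the set first-screen limit but never retested; inactive = the rest.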

What follows are compounds tested against Rac GTPase-activating protein 1 (Homo sapiens) (UniProt Q9H0H5) (assay: MgcRacGAP GTPase-activating activity inhibitors, confirmation, biochemical, ADP Hunter fluorescence, primary and confirmatory (AID 624330;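 also: fluorescence reports GDP produced by GAP-driven GTP hydrolysis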)). Conditions: MgcRacGAP-stimulated Rac1 GTP hydrolysis, at 30 µM, active compounds read high, GST-tagged Rac1 F28L mutant substrate.
Rac GTPase-activating protein 1 (Homo sapiens), sequence (Q9H0H5 whole entry, looked up): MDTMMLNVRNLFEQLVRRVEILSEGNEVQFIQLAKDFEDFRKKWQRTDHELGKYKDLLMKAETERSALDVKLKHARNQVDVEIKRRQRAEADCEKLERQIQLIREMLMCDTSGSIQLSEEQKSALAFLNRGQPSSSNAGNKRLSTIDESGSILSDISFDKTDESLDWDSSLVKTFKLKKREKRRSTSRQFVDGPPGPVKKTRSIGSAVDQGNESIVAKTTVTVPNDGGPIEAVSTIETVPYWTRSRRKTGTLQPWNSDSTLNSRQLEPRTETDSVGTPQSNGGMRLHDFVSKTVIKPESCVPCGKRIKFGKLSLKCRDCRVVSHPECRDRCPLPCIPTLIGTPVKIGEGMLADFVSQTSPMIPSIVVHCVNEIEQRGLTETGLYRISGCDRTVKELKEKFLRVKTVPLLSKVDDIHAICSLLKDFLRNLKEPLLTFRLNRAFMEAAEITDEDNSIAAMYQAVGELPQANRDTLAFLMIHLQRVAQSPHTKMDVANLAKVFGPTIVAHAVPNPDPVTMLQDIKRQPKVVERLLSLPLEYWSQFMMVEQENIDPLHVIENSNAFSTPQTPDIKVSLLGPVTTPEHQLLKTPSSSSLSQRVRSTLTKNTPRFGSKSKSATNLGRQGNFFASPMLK
`Cc1cc(OC(C)C(=O)NCCCN2CCOCC2)c2c(C)cc(=O)oc2c1` (configuration not stated) gave an inhibition of 5.41%.
`CCN1C[C@@H]2[C@@H]3C(=O)N(C)C(=O)[C@@H]3[C@](Cc3ccccc3)(C(=O)OC)N2C1=NCc1ccccc1` gave an inhibition of 8.57%.
Compound `COc1cccc(NC(=O)COc2ncnc3sc(C)c(C)c23)c1` has an inhibition of 5.65%.
Work on `CCOc1ccccc1/C=C(/NC(=O)c1ccccc1)C(=O)N(CC)CC` yielded an inhibition of 5.35%.
With `CC[C@]12C(=O)N(C)C[C@H]([C@@H]3C(=O)N(C)C(=O)[C@@H]31)N2C(=O)c1ccc(F)cc1` the inhibition was 7.98%.
`CNS(=O)(=O)c1cccc(C(=O)OCC(=O)C23CC4CC(CC(C4)C2)C3)c1` gave an inhibition of 2.1%.
For `COc1ccc(/C=N/NC(=O)COc2cccc3cccnc23)cc1OC`, the inhibition was 12%.
For `O=C(COc1ccccc1[N+](=O)[O-])N/N=C/c1ccncc1`, the inhibition was 3.99%.
For `O=C(COc1cccc2cccnc12)N/N=C/c1ccccc1O`, the inhibition was 9.73%.
With `COCc1cc(C)nc(OCC(=O)N/N=C/c2ccccc2)c1C#N` the inhibition was 5.88%.
`O=C(COc1ccccc1[N+](=O)[O-])N/N=C/c1ccc(O)c([N+](=O)[O-])c1` showed an inhibition of 5%.
`COCc1cc(C)nc(OCC(=O)N/N=C/c2ccc(C)cc2)c1C#N` showed an inhibition of 6.19%.
`CC(C(=O)NCC1CCCCC1)N(C)Cc1ccc(Cl)cc1` (configuration not stated) gave an inhibition of 9.97%.
For `NC(=O)c1ccc(NC(=O)CCc2nc3ccccc3s2)cc1`, the inhibition was 9.08%.
For `Fc1ccccc1CN1CCN(c2ncccn2)CC1`, the inhibition was 18.2%.
`COc1ccc(CN2CCN(C(=O)c3cccnc3)CC2)cc1Br` showed an inhibition of 26.4%.
`COc1ccccc1C(=O)N1CCN(CCc2ccccc2)CC1` gave an inhibition of 5.14%.
Compound `COc1ccccc1C(=O)N1CCN=C1SCc1cccnc1` has an inhibition of 9.35%.
Compound `COc1cccc(OC)c1C(=O)N1CCN(Cc2ccncc2)CC1` has an inhibition of 17.3%.
`CCOc1ccccc1/C=C/c1nc2ccccc2[nH]c1=O` was tested, and the inhibition was -3.6%.
Work on `CSCCC(=O)N(C)CC1CCN(CCc2cccc(C(F)(F)F)c2)CC1` yielded an inhibition of -11.6%.
In the case of `COc1cc(OC)nc(NC(=O)NS(=O)(=O)c2ccc(OC(F)(F)F)cc2)n1`, the inhibition is reported as 7.78%.
For `COc1ccc2nc(SCC(=O)NC3CCCCC3C)[nH]c2c1` (configuration not stated), the inhibition was 6.19%.
In the case of `COc1ccc(C(O)(C(C)C)C(CN2CCOCC2)c2ccc(Cl)cc2)cc1` (configuration not stated), the inhibition is reported as 3.23%.
In the case of `COc1cc(/C=N/Nc2cc(C)nc(NS(=O)(=O)c3ccc(C)cc3)n2)ccc1O`, the inhibition is reported as 23.4%.
Work on `COc1ccc(/C=N/Nc2cc(C)nc(NS(=O)(=O)c3ccc(C)cc3)n2)cc1` yielded an inhibition of 8.72%.
For `COc1cc(/C=N/Nc2nc(C)cc(C)n2)ccc1OC(=O)c1ccco1`, the inhibition was 12.7%.
With `COc1cc(/C=N/Nc2nc(C)cc(C)n2)cc(OC)c1OC` the inhibition was 18.6%.
For `Oc1ccccc1/C=N/NC1=NCCCCC1`, the inhibition was -4.7%.
Work on `COc1ccc(-c2cnnc(N/N=C/c3ccc(O)cc3)n2)cc1` yielded an inhibition of 15.5%.
`Oc1ccc(/C=N/NC2=NCCCCC2)cc1` was tested, and the inhibition was 14.8%.
With `COc1ccc(-c2cnnc(N/N=C/c3ccc(O)c(OC)c3)n2)cc1` the inhibition was 28.9%.
`CC(=O)NCc1nc2ccccc2n1Cc1ccccc1F` was tested, and the inhibition was 2.14%.
`Cc1cccc(C(=O)OCC(=O)NC2CCCCCCC2)c1` gave an inhibition of -0.77%.
In the case of `Cc1cc(C)c(C#N)c(SCc2nc3ccccc3[nH]2)n1`, the inhibition is reported as 11.2%.
`CCN(C(=O)c1ccccc1)c1ccc([N+](=O)[O-])cc1` gave an inhibition of 6.29%.
Work on `C=CCn1c(N)cc(=O)nc1SCC(=O)Nc1ccc2ccccc2c1` yielded an inhibition of 6.15%.
Work on `NC1=NC(c2ccccc2)CC(=O)N1` (configuration not stated) yielded an inhibition of 0.78%.
`COc1ccc(OC)c(CN2CCN(CC(=O)Nc3ccccc3C(=O)NC3CC3)CC2)c1` was tested, and the inhibition was 3.43%.
`Cc1ccc(-n2c(CNc3cccc(Cl)c3)n[nH]c2=S)cc1` gave an inhibition of -10.3%.
With `CCN(CC)S(=O)(=O)c1cccc(C(=O)NCC2CCCO2)c1` (configuration not stated) the inhibition was -3.29%.
Work on `S=C(c1ccc(-c2ccccc2Cl)o1)N1CCOCC1` yielded an inhibition of 10.6%.
Compound `COc1cc(/C=N/Nc2nnc3c(n2)[nH]c2ccccc23)ccc1O` has an inhibition of 9.92%.
With `COc1ccccc1/C=N/NC1=NCCCCC1` the inhibition was 4.83%.
`Cc1cc(C)nc(N/N=C/c2ccc(Cl)cc2)n1` was tested, and the inhibition was 7.83%.
For `CCNc1nc(NCC)nc(N/N=C/c2ccc(Br)cc2)n1`, the inhibition was 4.59%.
For `Cc1ccc(/C=N/Nc2nc(C)cc(C)n2)cc1`, the inhibition was 6.97%.
In the case of `COc1ccc(/C=N/NC2=NCCCCC2)cc1`, the inhibition is reported as -0.36%.
`CCNc1nc(NCC)nc(N/N=C/c2ccccc2)n1` gave an inhibition of 5.89%.
`COc1cc(/C=N\Nc2nc(-c3ccc(C)cc3)c(NC(C)=O)s2)ccc1O` was tested, and the inhibition was 17.7%.
In the case of `CS(=O)(=O)N(CC(=O)N1CCCC1)c1cc(Cl)ccc1Cl`, the inhibition is reported as 8.42%.
In the case of `Cc1ccc(S(=O)(=O)NCC(c2ccco2)N2CCc3ccccc3C2)cc1` (configuration not stated), the inhibition is reported as 2.71%.
`Cc1c(N(C)S(=O)(=O)c2ccc(Cl)c(C(=O)NCC3CCCO3)c2)c(=O)n(-c2ccccc2)n1C` (configuration not stated) gave an inhibition of 1.31%.
For `O=C(Nc1nnc(C2CC2)s1)C1CCCCC1`, the inhibition was 3.57%.
`CCOc1ccc(CCNC(=O)COC(=O)c2ccc(OC(C)C)cc2)cc1OCC` was tested, and the inhibition was -0.74%.
`CCOc1ccccc1CN1CCC(N2CCC(C(=O)NC3CC3)CC2)CC1` was tested, and the inhibition was 9.11%.
`CCOc1ccccc1CN1CCC(O)CC1` gave an inhibition of 15.6%.
Compound `CCOc1ccc(C(=O)NCCC(=O)NCCCC(=O)O)cc1` has an inhibition of -5.31%.
With `O=C(CCS(=O)(=O)c1ccc(Cl)cc1)Nc1nnc(-c2ccco2)o1` the inhibition was 3.12%.
With `COc1ccccc1CNC(=O)CCSCc1cccc(Cl)c1` the inhibition was -0.5%.
`COc1cccc(CNCCO)c1OCc1ccc(Cl)cc1` gave an inhibition of 9.58%.
In the case of `COc1ccc(CNCc2ccc(C(F)(F)F)cc2)cc1OC`, the inhibition is reported as 2.76%.
In the case of `COc1ccc(CCNC(=O)Cc2cccc(C(F)(F)F)c2)cc1OC`, the inhibition is reported as 8.81%.
In the case of `COc1ccc(CNCCc2ccc([N+](=O)[O-])cc2)c(OC)c1OC`, the inhibition is reported as 25.1%.
For `COc1cccc(CNCc2ccccc2OC)c1`, the inhibition was 22.3%.
`COc1ccccc1CNCc1cc(Br)ccc1OC` was tested, and the inhibition was 23.1%.
Compound `COc1ccc(NC(=O)NCCc2cccc(Cl)c2)cc1OC` has an inhibition of 11.4%.
